{"source": "PubChem BioAssay (Tox21)", "note": "Inconclusive results are not listed. Activity calls are given as the source filed them. Unless noted, the call rests on the fitted dose curve."}
{"test": "qHTS assay for small molecule agonists of the p53 signaling pathway (AID 651631); further: nearly all actives have a fitted effect of over 15% in size", "conditions": "HCT-116 p53RE-bla reporter, beta-lactamase FRET ratio, 16 h; series mostly up to 73.3 µM", "outline": "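Beta-lactamase reporter activity under p53 response elements was quantified in HCT-116 cells by FRET fluorescence, following 16 h incubation with test compounds at 37 °C and 2 h substrate development at room temperature.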"}
{"smiles": "O=C(COCCOCCOCC(=O)Nc1c(I)cc(I)c(C(=O)O)c1I)Nc1c(I)cc(I)c(C(=O)O)c1I", "outcome": "inactive"}
{"smiles": "C=C(C)C(=O)OC", "outcome": "inactive"}
{"smiles": "C=C(C)[C@@H]1CC[C@@H](C)C[C@@H]1O", "outcome": "inactive"}
{"smiles": "COCCOCCOCCOC", "outcome": "inactive"}
{"smiles": "COc1ccc(OC)c(NC(=O)CC(C)=O)c1", "outcome": "inactive"}
{"smiles": "CCCCC(=O)N(C)C", "outcome": "inactive"}
{"smiles": "C1=C\\CC/C=C\\CC/1", "outcome": "inactive"}
{"smiles": "CCS(=O)(=O)CCn1c([N+](=O)[O-])cnc1C", "outcome": "inactive"}
{"smiles": "CC(Cl)COP(=O)(OCC(C)Cl)OCC(C)Cl", "note": "(stereo not drawn)", "outcome": "inactive"}
{"smiles": "CCCCC(C)C(=O)O", "note": "(stereo not drawn)", "outcome": "inactive"}
{"smiles": "CCCCC/C=C/CC(=O)OC", "outcome": "inactive"}
{"smiles": "C=C(C)C(=O)OCCCCCCOC(=O)C(=C)C", "outcome": "inactive"}
{"smiles": "NS(=O)(=O)c1ccc(Cl)c(S(N)(=O)=O)c1", "outcome": "inactive"}
{"smiles": "CC(C)SCc1ccco1", "outcome": "inactive"}
{"smiles": "F[Si-2](F)(F)(F)(F)F", "outcome": "inactive"}
{"smiles": "CCC(O)C(C)(C)C", "note": "(stereo not drawn)", "outcome": "inactive"}
{"smiles": "Cc1ccccc1OCC1CO1", "note": "(stereo not drawn)", "outcome": "inactive"}
{"smiles": "Cc1nc(C)nc(N2C[C@@H](C)N(c3ccnc([C@@H](C)O)n3)[C@@H](C)C2)n1", "outcome": "inactive"}
{"smiles": "CC(=O)OC(C)c1ccccc1", "note": "(stereo not drawn)", "outcome": "inactive"}
{"smiles": "O=C(O)c1ccccc1C(=O)OCc1ccccc1", "outcome": "inactive"}
{"smiles": "C=COCCOCCOC=C", "outcome": "inactive"}
{"smiles": "CCCCCCCCOC(C)=O", "outcome": "inactive"}
{"smiles": "CCN(Cc1cccc(S(=O)(=O)O)c1)c1ccccc1", "outcome": "inactive"}
{"smiles": "O=C(CN1CCN(Cc2ccc3c(c2)OCO3)CC1)N1c2ccccc2Sc2ccccc21", "outcome": "inactive"}
{"smiles": "CC(=O)N(CC(O)CO)c1c(I)c(C(=O)NCC(O)CO)c(I)c(C(=O)NCC(O)CO)c1I", "note": "(stereo not drawn)", "outcome": "inactive"}
{"smiles": "CC1=NN(c2ccc(S(=O)(=O)O)cc2)C(=O)C1N=Nc1ccccc1", "note": "(stereo not drawn)", "outcome": "inactive"}
{"smiles": "C=CCOCC(CO)(COCC=C)COCC=C", "outcome": "inactive"}
{"smiles": "C=C[Si](C)(C)O[Si](C)(C)C=C", "outcome": "inactive"}
{"smiles": "O=C(O)c1ccccc1C(=O)Nc1ccc(S(=O)(=O)Nc2nccs2)cc1", "outcome": "inactive"}
{"smiles": "Nc1cc(S(=O)(=O)O)ccc1S(=O)(=O)O", "outcome": "inactive"}
{"smiles": "O=CN1CCOCC1", "outcome": "inactive"}
{"smiles": "CCCCOC(=O)C(C)OC(=O)CCC", "note": "(stereo not drawn)", "outcome": "inactive"}
{"smiles": "CC(=O)OC(C(=O)c1ccccc1)c1ccccc1", "note": "(stereo not drawn)", "outcome": "inactive"}
{"test": "qHTS assay for small molecules that induce genotoxicity in human embryonic kidney cells expressing luciferase-tagged ATAD5 (AID 651632; active means well fitted activation curve with a large enough effect in the repeat runs; further: nearly all actives have a fitted effect of over 15% in size)", "conditions": "HEK293T ATAD5-luciferase induction, 16 h; series mostly up to 83.3 µM", "outline": "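Luminescent reporter readout, HEK293T ATAD5-luc line: 16 hr drug exposure (37C, 5% CO2) followed by Amplite, 30 min RT.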"}
{"smiles": "O=C(COCCOCCOCC(=O)Nc1c(I)cc(I)c(C(=O)O)c1I)Nc1c(I)cc(I)c(C(=O)O)c1I", "outcome": "inactive"}
{"smiles": "CC1=CC[C@H](CC=O)C1(C)C", "outcome": "inactive"}
{"smiles": "C=C(C)C(=O)OCCCCCCOC(=O)C(=C)C", "outcome": "inactive"}
{"smiles": "CC(C)SCc1ccco1", "outcome": "inactive"}
{"smiles": "CCC(O)C(C)(C)C", "note": "(stereo not drawn)", "outcome": "inactive"}
{"smiles": "CC(=O)OC(C)c1ccccc1", "note": "(stereo not drawn)", "outcome": "inactive"}
{"smiles": "CCN(Cc1cccc(S(=O)(=O)O)c1)c1ccccc1", "outcome": "inactive"}
{"smiles": "CC1=NN(c2ccc(S(=O)(=O)O)cc2)C(=O)C1N=Nc1ccccc1", "note": "(stereo not drawn)", "outcome": "inactive"}
{"smiles": "CCCCC[Si](OCC)(OCC)OCC", "outcome": "inactive"}
{"smiles": "CCCCOC(=O)C(C)OC(=O)CCC", "note": "(stereo not drawn)", "outcome": "inactive"}
{"test": "qHTS assay for small molecule agonists of the p53 signaling pathway - cell viability (AID 651633); further: nearly all actives have a fitted effect of over 30% in size", "conditions": "p53RE-bla HCT-116 viability, ATP luminescence, 16 h; series mostly up to 83.3 µM", "outline": "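Viability counter-read: CellTiter-Glo luminescence (30 min, room temperature) in the same p53RE-bla plates. These plates had been exposed to compounds for 16 h at 37 C.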"}
{"smiles": "O=C(COCCOCCOCC(=O)Nc1c(I)cc(I)c(C(=O)O)c1I)Nc1c(I)cc(I)c(C(=O)O)c1I", "outcome": "inactive"}
{"smiles": "C=C(C)C(=O)OC", "outcome": "inactive"}
{"smiles": "CC1=CC[C@H](CC=O)C1(C)C", "outcome": "inactive"}
{"smiles": "C=C(C)[C@@H]1CC[C@@H](C)C[C@@H]1O", "outcome": "inactive"}
{"smiles": "COCCOCCOCCOC", "outcome": "inactive"}
{"smiles": "COc1ccc(OC)c(NC(=O)CC(C)=O)c1", "outcome": "inactive"}
{"smiles": "CCCCC(=O)N(C)C", "outcome": "inactive"}
{"smiles": "C1=C\\CC/C=C\\CC/1", "outcome": "inactive"}
{"smiles": "CCS(=O)(=O)CCn1c([N+](=O)[O-])cnc1C", "outcome": "inactive"}
{"smiles": "CC(Cl)COP(=O)(OCC(C)Cl)OCC(C)Cl", "note": "(stereo not drawn)", "outcome": "inactive"}
{"smiles": "CCCCC(C)C(=O)O", "note": "(stereo not drawn)", "outcome": "inactive"}
{"smiles": "CCCCC/C=C/CC(=O)OC", "outcome": "inactive"}
{"smiles": "C=C(C)C(=O)OCCCCCCOC(=O)C(=C)C", "outcome": "inactive"}
{"smiles": "NS(=O)(=O)c1ccc(Cl)c(S(N)(=O)=O)c1", "outcome": "inactive"}
{"smiles": "CC(C)SCc1ccco1", "outcome": "inactive"}
{"smiles": "F[Si-2](F)(F)(F)(F)F", "outcome": "inactive"}
{"smiles": "CCC(O)C(C)(C)C", "note": "(stereo not drawn)", "outcome": "inactive"}
{"smiles": "Cc1ccccc1OCC1CO1", "note": "(stereo not drawn)", "outcome": "inactive"}
{"smiles": "Cc1nc(C)nc(N2C[C@@H](C)N(c3ccnc([C@@H](C)O)n3)[C@@H](C)C2)n1", "outcome": "inactive"}
{"smiles": "CC(=O)OC(C)c1ccccc1", "note": "(stereo not drawn)", "outcome": "inactive"}
{"smiles": "O=C(O)c1ccccc1C(=O)OCc1ccccc1", "outcome": "inactive"}
{"smiles": "C=COCCOCCOC=C", "outcome": "inactive"}
{"smiles": "CCCCCCCCOC(C)=O", "outcome": "inactive"}
{"smiles": "CCN(Cc1cccc(S(=O)(=O)O)c1)c1ccccc1", "outcome": "inactive"}
{"smiles": "O=C(CN1CCN(Cc2ccc3c(c2)OCO3)CC1)N1c2ccccc2Sc2ccccc21", "outcome": "inactive"}
{"smiles": "CC(=O)N(CC(O)CO)c1c(I)c(C(=O)NCC(O)CO)c(I)c(C(=O)NCC(O)CO)c1I", "note": "(stereo not drawn)", "outcome": "inactive"}
{"smiles": "CC1=NN(c2ccc(S(=O)(=O)O)cc2)C(=O)C1N=Nc1ccccc1", "note": "(stereo not drawn)", "outcome": "inactive"}
{"smiles": "C=CCOCC(CO)(COCC=C)COCC=C", "outcome": "inactive"}
{"smiles": "C=C[Si](C)(C)O[Si](C)(C)C=C", "outcome": "inactive"}
{"smiles": "CCCCC[Si](OCC)(OCC)OCC", "outcome": "inactive"}
{"smiles": "O=C(O)c1ccccc1C(=O)Nc1ccc(S(=O)(=O)Nc2nccs2)cc1", "outcome": "inactive"}
{"smiles": "Nc1cc(S(=O)(=O)O)ccc1S(=O)(=O)O", "outcome": "inactive"}
{"smiles": "O=CN1CCOCC1", "outcome": "inactive"}
{"smiles": "CCCCOC(=O)C(C)OC(=O)CCC", "note": "(stereo not drawn)", "outcome": "inactive"}
{"smiles": "CC(=O)OC(C(=O)c1ccccc1)c1ccccc1", "note": "(stereo not drawn)", "outcome": "inactive"}
